Experimental data published in PubChem BioAssay.
Results filed as inconclusive are left out. The source made the active and inactive calls.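 Rule for the calls, unless noted: active = normalized viability below 100% at a tested concentration; inactive = the rest.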

How the values were obtained:
[1] = growth inhibition of DIPG glioma cells, dose response, cell-based, SU-DIPG-XIII, MIPE5.0, CellTiter-Glo, qHTS (AID 1347064; cut-off not given, nearly all actives have AC50 up to about 23 µM); conditions: SU-DIPG-XIII viability, CellTiter-Glo ATP luminescence
[2] = viability loss in pontine glioma line – cell-based, SU-DIPG-XXV, MIPE5.0, CellTiter-Glo, qHTS, dose response (AID 1347065; cut-off not given, nearly all actives have AC50 up to about 26 µM;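 note: cells exposed to compound for 48 hours before ATP readout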); conditions: CellTiter-Glo ATP luminescence
[3] = growth inhibition of DIPG glioma cells, dose response, cell-based, SU-DIPG-IV, MIPE4.0, CellTiter-Glo, qHTS (AID 1347063; cut-off not given, nearly all actives have AC50 up to about 30 µM;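 note: compound exposure lasted 48 hours before the viability readout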); conditions: SU-DIPG-IV viability, CellTiter-Glo ATP luminescence
[4] = SU-DIPG-VI glioma cell viability, MIPE4.0 library, CellTiter-Glo luminescence, qHTS (AID 1347066; cut-off not given, nearly all actives have AC50 up to about 30 µM;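 note: cells exposed to compound for 48 hours before readout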); conditions: CellTiter-Glo ATP luminescence
[5] = SU-DIPG-XXV glioma cell viability, MIPE5.0 library, qHTS (AID 1347068; cut-off not given, nearly all actives have IC50 up to about 30 µM;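 for IC50: cells exposed to compound for 48 hours before viability readout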)
[6] = JHH-DIPG-1 glioma cell viability, MIPE5.0 library, CellTiter-Glo luminescence, qHTS (AID 1347067; cut-off not given, nearly all actives have AC50 up to about 26 µM;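 note: cells exposed to compound for 48 hours before readout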); conditions: JHH-DIPG-1 glioma viability, CellTiter-Glo ATP luminescence
[7] = modifiers of HSF1 nuclear foci, imaging, Selleck Cancer Library (AID 1347162; in the data active = plate-normalised HSF1 focus index below about 0.46); conditions: human cells, at 10 µM; SSMD: measured here: HSF1 foci SSMD mean; cell count: measured here: cell number; plate-normalised HSF1 focus index: stronger effect = lower value
[8] = ovarian cancer cell viability with rucaparib, profiling panel, oncology-focused library, rucaparib conditional (AID 1508598); conditions: patient-derived ovarian cancer cells, CellTiter-Glo viability, 144 h, stronger effect = lower value

COc1cc(OCc2cccc(-c3ccccc3)c2C)cc(OC)c1CN1CCCC[C@H]1C(=O)O
inactive: outcome [1]
active: AC50 [2] 20.9 µM

c1ccc(-c2oc3ncnc(NC[C@@H]4CCCO4)c3c2-c2ccccc2)cc1
active: AC50 [3] 20.9 µM | AC50 [4] 20.9 µM
inactive: outcome [5]

CN(C)CC[C@H](CSc1ccccc1)Nc1ccc(S(=O)(=O)NC(=O)c2ccc(N3CCN(Cc4ccccc4-c4ccc(Cl)cc4)CC3)cc2)cc1[N+](=O)[O-]
-3.9: SSMD [7]
6950: cell count [7]
active: AC50 [3] 7.43 µM | AC50 [2] 0.934 µM | AC50 [4] 2.35 µM | AC50 [6] 16.6 µM | IC50 [5] 13.2 µM | viability ([8]; at 0.0195 µM, OCI-C5x cells, with rucaparib 10 µM, 100% = cells with rucaparib alone) 85.3% | viability ([8]; at 0.0781 µM, OCI-C5x cells, with rucaparib 10 µM, 100% = cells with rucaparib alone) 79.6% | viability ([8]; at 0.0781 µM, OCI-P5x cells, without rucaparib) 99.6% | viability ([8]; at 0.313 µM, OCI-C5x cells, with rucaparib 10 µM, 100% = cells with rucaparib alone) 69% | viability ([8]; at 0.313 µM, OCI-C5x cells, without rucaparib) 46.2% | viability ([8]; at 0.313 µM, OCI-P5x cells, without rucaparib) 96.5% | viability ([8]; at 1.25 µM, OCI-C5x cells, with rucaparib 10 µM, 100% = cells with rucaparib alone) 62.2% | viability ([8]; at 1.25 µM, OCI-C5x cells, without rucaparib) 91.3% | viability ([8]; at 1.25 µM, OCI-P5x cells, without rucaparib) 91.4% | viability ([8]; at 5 µM, OCI-C5x cells, with rucaparib 10 µM, 100% = cells with rucaparib alone) 7.96% | viability ([8]; at 5 µM, OCI-C5x cells, without rucaparib) 22.6% | viability ([8]; at 5 µM, OCI-P5x cells, with rucaparib 20 µM, 100% = cells with rucaparib alone) 9.56% | viability ([8]; at 5 µM, OCI-P5x cells, without rucaparib) 75.3%
inactive: plate-normalised HSF1 focus index [7] 0.864 | viability ([8]; at 0.000305 µM, OCI-C5x cells, with rucaparib 10 µM, 100% = cells with rucaparib alone) 121% | viability ([8]; at 0.000305 µM, OCI-C5x cells, without rucaparib) 119% | viability ([8]; at 0.000305 µM, OCI-P5x cells, with rucaparib 20 µM, 100% = cells with rucaparib alone) 148% | viability ([8]; at 0.000305 µM, OCI-P5x cells, without rucaparib) 108% | viability ([8]; at 0.00122 µM, OCI-C5x cells, with rucaparib 10 µM, 100% = cells with rucaparib alone) 119% | viability ([8]; at 0.00122 µM, OCI-C5x cells, without rucaparib) 124% | viability ([8]; at 0.00122 µM, OCI-P5x cells, with rucaparib 20 µM, 100% = cells with rucaparib alone) 135% | viability ([8]; at 0.00122 µM, OCI-P5x cells, without rucaparib) 102% | viability ([8]; at 0.00488 µM, OCI-C5x cells, with rucaparib 10 µM, 100% = cells with rucaparib alone) 109% | viability ([8]; at 0.00488 µM, OCI-C5x cells, without rucaparib) 114% | viability ([8]; at 0.00488 µM, OCI-P5x cells, with rucaparib 20 µM, 100% = cells with rucaparib alone) 141% | viability ([8]; at 0.00488 µM, OCI-P5x cells, without rucaparib) 108% | viability ([8]; at 0.0195 µM, OCI-C5x cells, without rucaparib) 114% | viability ([8]; at 0.0195 µM, OCI-P5x cells, with rucaparib 20 µM, 100% = cells with rucaparib alone) 140% | viability ([8]; at 0.0195 µM, OCI-P5x cells, without rucaparib) 101% | viability ([8]; at 0.0781 µM, OCI-C5x cells, without rucaparib) 103% | viability ([8]; at 0.0781 µM, OCI-P5x cells, with rucaparib 20 µM, 100% = cells with rucaparib alone) 135% | viability ([8]; at 0.313 µM, OCI-P5x cells, with rucaparib 20 µM, 100% = cells with rucaparib alone) 121% | viability ([8]; at 1.25 µM, OCI-P5x cells, with rucaparib 20 µM, 100% = cells with rucaparib alone) 130%

COc1cc(N2CCC(C(N)=O)CC2)ccc1Nc1nc(N)c(Cl)c(Nc2ccccc2S(=O)(=O)C(C)C)n1
active: AC50 [3] 5.9 µM
